Measured values: PubChem BioAssay (NCATS)
Results filed as inconclusive are left out. Activity calls are given as the source filed them. The call rests on the fitted dose curve; in most records, active means well fitted curve in the direction sought with a large enough effect; inconclusive means small, poorly fitted or top-dose-only effect, or another doubt; inactive means no such curve, though single readings can be large; an effect the other way counts as inactive or inconclusive.

Tests used:
[1] = MultiTox-Fluor Cytotoxicity Assay - LYMP1-002 - Dead Cells (AID 960); further: nearly all actives have a fitted effect of over 60% in size; further: potency means the concentration at half of the fitted maximal effect
Procedure, shortened: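 Acute cytotoxicity in a human lymphoblastoid line is scored as rising dead-cell protease signal after 16 hr exposure at 37 C, measured fluorometrically (485/520).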

[2] = MultiTox-Fluor Cytotoxicity Assay - LYMP1-003 - Dead Cells (AID 961);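 further: cells exposed to compound for 16 h at 37 °C; nearly all actives have a fitted effect of over 70% in size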; further: potency means the concentration at half of the fitted maximal effect
Procedure, shortened: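 Human lymphoblastoid LYMP1-003 cells (2500/well) were treated with compounds for 16 hr at 37 C in complete medium. Dead-cell protease release was read by bis-AAF-R110 fluorescence (Ex/Em 485/520). AC50 came from Hill fits, normalized to DMSO and 15 uM tetraoctylammonium bromide.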

[3] = MultiTox-Fluor Cytotoxicity Assay - LYMP1-003 - Live Cells (AID 962);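 further: cells exposed to compound for 16 hours at 37 °C; cytotoxic hits lower the live-cell protease signal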
Procedure, shortened: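 Cells plated at 2500 per well and incubated 5 hr; compounds added and incubated 16 hr at 37 C; MultiTox-Fluor reagent added for 60 min at room temperature; fluorescence of liberated AFC measured at 405/510 nm.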

[4] = Cell Viability - LYMP1-003 - Assay at 24 hr (AID 963)
Procedure, shortened: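 Acute toxicity in LYMP1-003 lymphoblastoid cells: 24 hr compound treatment at 37 C, ATP measured with CellTiter-Glo after 30 min at room temperature. AC50 derived by fitting the Hill equation to qHTS titrations.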

[5] = Cell Viability - LYMP1-003 - Assay at 40 hr (AID 964); further: nearly all actives have a fitted effect of over 60% in size; further: potency means the concentration at half of the fitted maximal effect
Procedure, shortened: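 This qHTS cytotoxicity screen treats human lymphoblastoid cells (LYMP1-003) with compounds for 40 hr and quantifies cellular ATP via luciferase luminescence.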

[6] = Cell Viability - LYMP2-003 (AID 965);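 further: cells exposed to compounds for 24 h before reading; nearly all actives have a fitted effect of over 50% in size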; further: potency means the concentration at half of the fitted maximal effect
Procedure, shortened: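 Human lymphoblastoid LYMP2-003 cells, 2500/well, exposed to compounds for 24 h at 37 C in complete medium. Viability read as intracellular ATP by CellTiter-Glo luminescence; AC50 from Hill-equation fits of qHTS concentration-response data.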

[7] = Cell Viability - LYMP2-004 (AID 966); further: nearly all actives have a fitted effect of over 65% in size; further: potency means the concentration at half of the fitted maximal effect
Procedure, shortened: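 Acute toxicity is scored as a concentration-dependent drop in intracellular ATP, quantified by luciferase luminescence, in human lymphoblastoid cells exposed to compound for 24 hr. AC50 derives from Hill-equation modelling.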

[8] = Cell Viability - LYMP2-005 (AID 967); further: potency means the concentration at half of the fitted maximal effect
Procedure, shortened: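 Human lymphoblastoid LYMP2-005 cells, 2,500 per well in complete medium, rested 5 h at 37C then compound-treated 24 h at 37C. Intracellular ATP read by CellTiter-Glo luminescence after 30 min at room temperature; AC50 from Hill-equation fits of concentration-response data.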

[9] = Cell Viability - LYMP2-009 (AID 968); further: nearly all actives have a fitted effect of over 55% in size; further: potency means the concentration at half of the fitted maximal effect
[10] = Cell Viability - LYMP2-011 (AID 969); further: nearly all actives have a fitted effect of over 60% in size; further: potency means the concentration at half of the fitted maximal effect
Procedure, shortened: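 Acute toxicity is scored as a concentration-dependent drop in intracellular ATP of a human lymphoblastoid line after 24 hr treatment. Values are AC50s modeled with the Hill equation.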

[11] = Cell Viability - LYMP2-013 (AID 970); further: nearly all actives have a fitted effect of over 55% in size; further: potency means the concentration at half of the fitted maximal effect
Procedure, shortened: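 Acute toxicity was measured in human lymphoblastoid cells (2500/well) exposed to compound titrations for 24 hr, with ATP luminescence (CellTiter-Glo) as read-out and AC50 fitted by Hill equation.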

[12] = Cell Viability - LYMP2-015 (AID 971); further: nearly all actives have a fitted effect of over 55% in size; further: potency means the concentration at half of the fitted maximal effect
Procedure, shortened: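 Acute toxicity was scored as a concentration-dependent drop in intracellular ATP in lymphoblastoid cells after 24 hr compound exposure in complete medium. Detection used CellTiter-Glo luciferase luminescence.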

[13] = Cell Viability - LYMP2-017 (AID 972); further: nearly all actives have a fitted effect of over 55% in size; further: potency means the concentration at half of the fitted maximal effect
Procedure, shortened: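 Steps: plate 2500 lymphoblastoid cells per well; incubate 5 hr at 37 C; add compound across a concentration series and incubate 24 hr at 37 C; add CellTiter-Glo and read luminescence after 30 min at room temperature; fit Hill curves for AC50.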

[14] = Cell Viability - LYMP2-019 (AID 973); further: nearly all actives have a fitted effect of over 55% in size; further: potency means the concentration at half of the fitted maximal effect
Procedure, shortened: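 Cells plated at 2500/well and allowed 5 hr at 37 C before compound addition. After 24 hr incubation, CellTiter-Glo reagent was added, plates sat 30 min at room temperature, and luminescence was recorded.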

[15] = Cell Viability - LYMP2-021 (AID 974); further: potency means the concentration at half of the fitted maximal effect
Procedure, shortened: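 Concentration-response cytotoxicity in a human lymphoblastoid line: 24 hr treatment at 37 C in complete culture medium, tetraoctylammonium bromide as positive control, luminescent ATP quantitation as viability measure.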

[16] = Cell Viability - LYMP2-023 (AID 975); further: nearly all actives have a fitted effect of over 55% in size; further: potency means the concentration at half of the fitted maximal effect
Procedure, shortened: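 Concentration-dependent drop in intracellular ATP measures acute cytotoxicity in a human lymphoblastoid line treated for 24 hours in complete culture medium. AC50 values are taken from Hill-equation fits of qHTS data.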

[17] = Cell Viability - LYMP2-025 (AID 976); further: potency means the concentration at half of the fitted maximal effect
Procedure, shortened: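 In qHTS format, LYMP2-025 lymphoblastoid cells in complete culture medium received compound for 24 hr; ATP-based CellTiter-Glo signal gave viability, with AC50 derived by Hill equation.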

[18] = Cell Viability - LYMP2-002 (AID 977);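 further: compound exposure lasted 24 h at 37 °C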; further: potency means the concentration at half of the fitted maximal effect
Procedure, shortened: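 Cytotoxicity is scored as concentration-dependent loss of cellular ATP in a human lymphoblastoid line after 24 hr compound treatment at 37 C. AC50 is obtained by modelling concentration-response data with the Hill equation.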

[19] = Cell Viability - LYMP2-006 (AID 978); further: nearly all actives have a fitted effect of over 60% in size; further: potency means the concentration at half of the fitted maximal effect
Procedure, shortened: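 Human lymphoblastoid cells (LYMP2-006), 2500/well in complete medium, were treated with compound for 24 hr at 37 C. Cellular ATP was read by CellTiter-Glo luminescence after 30 min, and AC50 values came from Hill-equation fits of concentration-response data.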

[20] = Cell Viability - LYMP2-007 (AID 979); further: potency means the concentration at half of the fitted maximal effect
Procedure, shortened: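 Acute toxicity is scored as a concentration-dependent fall in intracellular ATP in human lymphoblastoid cells treated 24 hr at 37 C, measured by luciferase luminescence; Hill-equation modelling yields AC50.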

Measured: Potency

O=C(O)CCC(=O)C(=O)O
inactive: all assays above

O=CCCCC=O
inactive: [3] | [4] | [5]
active: [2] 50.1 µM | [6] 39.8 µM | [7] 25.1 µM | [9] 25.1 µM | [10] 20 µM | [11] 20 µM | [12] 15.8 µM | [13] 20 µM | [14] 25.1 µM | [15] 15.8 µM | [16] 25.1 µM | [17] 39.8 µM | [18] 31.6 µM | [19] 25.1 µM | [20] 20 µM

CCCCCCCC(=O)O
inactive: all assays above

Cc1ccccc1
not listed: [7] | [17]
inactive: all other assays above

CCOC(C)=O
inactive: all assays above

CC(O)CO (stereo not given)
inactive: all assays above

IC(I)I
inactive: all assays above

Nc1ccn([C@H]2CS[C@@H](CO)O2)c(=O)n1
inactive: all assays above

CC(C)(C)NC(=O)[C@@H]1C[C@@H]2CCCC[C@@H]2CN1C[C@@H](O)[C@H](Cc1ccccc1)NC(=O)[C@H](CC(N)=O)NC(=O)c1ccc2ccccc2n1
active: [1] 31.6 µM | [2] 50.1 µM | [5] 50.1 µM
inactive: [17]

CCCCC/C=C\C/C=C\CCCCCCCC(=O)O
not listed: [8]
inactive: all other assays above

CCCCCCCC/C=C\CCCCCCCC(=O)O
inactive: all assays above

CC1=C2[C@@H]([C@H](C)CC[C@H]2/C=C(\C)C(=O)O)[C@H](O)C1
inactive: all assays above

CC(C)=O
inactive: all assays above

O=S(=O)(O)O
inactive: all assays above

CCOc1ccc2c(c1)C(C)=CC(C)(C)N2
not listed: [2] | [5]
inactive: all other assays above

CC1=C(/C=C/C(C)=C/C=C/C(C)=C/CO)C(C)(C)CCC1
active: [6] 50.1 µM | [7] 39.8 µM | [8] 50.1 µM
inactive: [3] | [4] | [17] | [18] | [19]
